Assay outcomes: PubChem BioAssay, National Center for Advancing Translational Sciences (NCATS)
Pf growth 48h – inhibits P. falciparum growth in the first generation, 48 h; P. falciparum luciferase growth in erythrocytes, 48 h; Potency, µM (highest dose often 28.7 µM), for inactives: top-dose activity change, negative = inhibition, actives largely listed as inhibitors; actives 5.9% (n = 310,000); note: potency is the fitted concentration of half-maximal effect; % is set by controls: 0 for no effect and ±100 for the full control effect
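A one-generation exposure of luciferase-tagged malaria parasites in RPMI 1640/Albumax erythrocyte culture, 37 C and 5% CO2. Inhibition is inferred from decreased luminescence after adding detection reagent.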
Pf growth 96h – P. falciparum growth inhibition at 96 hours | P. falciparum luciferase reporter growth, 96 h | Potency, µM (doses to about 28.7 µM), for the others: at the highest dose activity change, negative = inhibition, usual class: inhibitors | actives 6.9% (n = 320,000) | AID 504834; note: potency is the fitted concentration of half-maximal effect; % is set by controls: 0 for no effect and ±100 for the full control effect
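Readout is luminescence from an integrated firefly luciferase in P. falciparum. Red cells, 2% hematocrit and 0.05% parasitemia final, were cultured with compound through two parasite generations (96 hours) at 37 C, 5% CO2.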
AMA1-RON2 inh – AMA1-RON2 (P. falciparum) interaction inhibition | AlphaScreen AMA1-biotinylated RON2 peptide binding | Potency, µM (titrated, usually from 58.2 µM), inactives show top-dose activity change, negative = inhibition, hits mostly inhibitors | actives 0.2% (n = 360,000);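 note: potency is the fitted concentration of half-maximal effect; 0% = vehicle wells and -100% = peptide control; nearly all actives have a fitted effect of over 45% in size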
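AMA1 (3D7) with his tag at 25 nM final met compounds first, then biotinylated RON2 peptide at 25 nM; detection used donor plus acceptor beads, 10 µg/mL apiece, read by AlphaScreen after 30 min at room temperature.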
CHX counter – affects cycloheximide protein synthesis inhibition readout, counter-screen | cell reporter, cycloheximide protein synthesis inhibition counterscreen | max response, % | actives 12% (n = 300,000) | AID 2314; in the data active = max response mostly above about 13%, no sharp cut-off; inactive = mostly below about 14%; note: read at 38.3 µM for the half of the compounds with a filed dose; 0% is about no effect
HCV inh – inhibitors of hepatitis C virus infection; Huh7.5.1 HCVcc-Cre infection, luciferase reporter, 44 h; AID 651820; Potency, µM (series often up to 41.8 µM), for inactives: at the top dose activity change, negative = inhibition, most hits filed as inhibitors; actives 3.4% (n = 340,000); note: potency is the fitted concentration of half-maximal effect; % is set by controls: 0 for no effect and ±100 for the full control effect
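Whole-lifecycle infectious HCVcc-Cre system; cells 1,000/well, compound then virus (~0.5 moi) added 4 h after plating, 44 h culture. Luciferase read 15 sec following 15 min substrate incubation, room temp.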
Shiga toxin inh – Shiga toxin inhibition | Vero cells, Shiga toxin protein synthesis inhibition reporter | inhibition, % at 38.7 µM | actives 9.2% (n = 290,000); in the data active = inhibition mostly above about 28%, no sharp cut-off; inactive = mostly below about 43%; note: 0% is about no effect
Starred values were filed as active, the others as inactive; ? = inconclusive; nt = no result shown; + = active, no number; [ ] = remark or other dose. In the library only some 21% were active in any assay of this set; here they are far more common. Unless noted, calls come from the whole dose curve; as a rule, active = well fitted curve in the direction sought with a large enough effect; inconclusive = small, poorly fitted or top-dose-only effect, or another doubt; inactive = no such curve, though single readings can be large; an effect the other way counts as inactive or inconclusive.

SMILES	Pf growth 48h	Pf growth 96h	AMA1-RON2 inh	CHX counter	HCV inh	Shiga toxin inh
O=c1cc[nH]c2c1ccc1c(=O)cc[nH]c12	nt	-26.6%	64.9%	6.6	-10.5%	26.6
COCCn1c(SCC(=O)NN2C(=O)NC(C)(c3ccccc3)C2=O)nnc1-c1ccncc1 (stereo not given)	-20.4%	0.0%	9.3%	nt	8.6%	nt
O=C(Nc1ccccc1C(=O)NCc1ccco1)Nc1cccc2ccccc12	?	-30.8%	-8.9%	10.0	11.2µM*	36.2
CCSc1nnc(Nc2ccccc2)s1	76.7%	-5.3%[5.75 µM]	-0.9%	33.5*	-10.4%	90.2*
O=C(NC1CCCCCCC1)c1c(Cl)cccc1Cl	nt	nt	-3.2%	nt	6.0%	nt
COc1ccc(-c2nnc(NC(=O)c3ccc(S(=O)(=O)N4CCCc5ccccc54)cc3)o2)cc1	11.7µM*	?	160.4%	1.2	10µM*	-1.4
CCC1CCCCN1CCCNC(=O)Cn1c(=O)c2cccn2c2cccnc21 (stereo not given)	38.8%	-3.5%	-10.2%	-5.5	-4.7%	-2.6
CC(C)(C)c1nnc(NS(=O)(=O)c2ccc(F)cc2)s1	nt	nt	7.7%	nt	7.5%	nt
CC1CCC(=C(C#N)C(=O)Nc2cccc(Cl)c2)CC1 (stereo not given)	?	14.7µM*	-0.9%	23.9*	6.9%	19.3
Cc1cc2c(cc1S(=O)(=O)CCC(=O)N1CC(C)CC(C)C1)OCC(=O)N2 (stereo not given)	10.5%	0.8%	8.9%	-1.7	20.2%	5.1
CN(Cc1ccccc1)C(=O)c1cccc(NC(=O)Cc2ccc(NC(=O)C3CCN(S(=O)(=O)c4cccc([N+](=O)[O-])c4)CC3)cc2)c1	nt	nt	-5.5%	nt	8.91µM*	nt
COc1ccc(NC(=O)/C=C/c2ccccc2)c([N+](=O)[O-])c1	76.0%	?	3.3%	65.2*	-9.4%	126.1*
COc1ccc2nc(NC(=O)CSc3nnc(C)s3)sc2c1	56.7%	22.4%	-4.2%	11.6*	-11.0%	30.1
O=C(NC1CCCC1)c1cc(-c2ccc(Cl)cc2Cl)on1	69.0%	-20.3%	2.3%	44.1*	6.6%	104.8*
COc1ccccc1C(=O)N/N=C(\C)CC(=O)Nc1ccc2c(c1)OCCO2	18.2%	?	23.1%	9.4	5.8%	29.9
CC(=O)Nc1nc2ccccc2n1Cc1ccc(Cl)cc1	2.94µM*	?	88.0%	-1.9	-17.5%	34.7
COc1ccc(OC)c(N/C=C/C(=O)c2ccccc2)c1	?	?	6.5%	-3.5	-28.9%	-36.7
COc1cc(/C=N/Nc2nc3ccccc3s2)ccc1OC(=O)c1ccccc1F	-27.0%	?	-0.8%	43.2*	?	+
CCC(=O)c1ccc(OCC(=O)NCc2ccccc2CN2CCCC2)cc1	nt	nt	-0.5%	nt	?	nt
CCC(=O)N1CCc2cc(S(=O)(=O)NCCC(=O)NCc3ccccc3OC)ccc21	4.3%	?	-5.8%	13.7	-7.8%	-4.8
COc1cc(CNn2nnnc2N)cc(Br)c1OCc1c(Cl)cccc1Cl	nt	?	28.0%	-3.0	12.6µM*	41.5
O[Si](CCCN1CCCCC1)(c1ccc(F)cc1)C1CCCCC1 (stereo not given)	0.0928µM*	0.104µM*	-18.2%	nt	?	nt
COc1cccc(/C=C2\SC(=S)N(CCCC(=O)Nc3cc(C)on3)C2=O)c1	-6.4%	80.8%	-4.6%	-4.3	6.3%	-7.0
COc1cc(NC(=O)c2ccc(Cl)cc2Cl)ccc1NC(=O)c1cccs1	40.3%	44.2%	-5.5%	-1.7	?	12.9
CCOc1ccc(CCNC(=O)CCn2cccc2)cc1OCC	?	1.65µM*	-8.4%	-3.3	-17.0%	-5.2
SMILES	Pf growth 48h	Pf growth 96h	AMA1-RON2 inh	CHX counter	HCV inh	Shiga toxin inh
COC(=O)C1=C(C(=O)OC)[C@@H]2N(C)c3ccc(OC)cc3[C@@]23C[C@@H](C(=O)OC)N(S(=O)(=O)c2ccc(OC)cc2)C3=N1	9.28µM*	?	-28.2%	-3.3	?	-2.2
COc1cc(/C=N/Nc2ccc(C(F)(F)F)cn2)ccc1O	13.4%	35.6%	11.9%	30.9*	?	127.1*
C/C(=N\NC(=O)c1ccccc1O)c1c(O)n(C2CCCCC2)c(=O)[nH]c1=O	?	?	64.2%	23.4*	1.3%	41.2*
COc1cccc(N2CCN(c3nc(C)cc(=O)[nH]3)CC2)c1	3.1%	0.0%	0.0%	-2.7	7.4%	-1.6
CCC1CCCCN1CCCNC(=O)c1ccc2c(=O)n(CCOC)c(=O)[nH]c2c1 (stereo not given)	?	?	-6.9%	-5.3	-1.2%	-2.9
CCOC(=O)c1nn(-c2ccc(F)cc2)cc1O	258.5%	117.1%	6.5%	52.2*	21.9%	115.4*
C/C(=N\NC(=S)NCc1ccccc1)c1ccc2ccccc2c1OC(F)F	0.0%	?	46.3%	10.7	12.6µM*	-5.7
N/C(COc1cc(Cl)cc(Cl)c1)=N\O	16.5%	6.8%	1.8%	2.1	5.1%	8.5
Cc1ccc(Cn2c(C)c(C(=O)NCc3cccs3)sc2=O)cc1	nt	nt	-5.6%	nt	nt	nt
Fc1ccc(-c2nnn(Cc3ccc(F)cc3Cl)n2)cc1	34.3%	-6.8%	86.9%	23.8*	-27.9%	105.1*
Cc1ccc(OCCCC(=O)N2CCOCC2)cc1	44.5%	6.3%	6.1%	0.3	12.4%	64.9
CC(C)(C)n1nnnc1C(c1cccs1)N1CCCC2(CCCCC2)C1 (stereo not given)	5.22µM*	?	?	-3.9	5.7%	-1.5
CCOC(=O)C1CCN(C(=O)Cn2nc(CC)n3cccc3c2=O)CC1	3.6%	?	-7.5%	-5.4	5.3%	-1.6
COc1ccc(Oc2cccc(Cl)c2CNC(=O)CCCC(=O)O)cc1	106.0%	5.4%	17.4%	-1.7	13.1%	-4.6
C/C(=N\Nc1ccc(S(=O)(=O)N2CCOCC2)cc1[N+](=O)[O-])C(C)C	-8.7%	?	-15.7%	-1.2	?	6.9
CC(NC(=O)c1noc2c1CCCC2)c1ccccc1 (stereo not given)	1.0%	?	-5.5%	13.6	37.3%	65.4
O=C(Nc1ccncc1)Nc1ccccc1Cl	?	?	8.4%	24.3*	-19.2%	49.3*
